Activity calls are given as the source filed them. Rule for the calls: active = hit-call score of the fitted dose curve at least 0.9, where 1 is the maximum; inactive = score below 0.9.
Columns and labels:
Conditions in all cases: mRNA level, 48 h; actives raise or lower the signal
[1] = read-out: JUN Transcription Factor, JUN (gene 3725); experiment: LTEA_HepaRG_JUN: Life Technologies and Expression Analysis (LTEA) Assay for JUN Transcription Factor using HepaRG (AID 2283513)
Outline: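 HepaRG, 48 h exposure, 8-pt half-log series top 100 uM, 0.5% DMSO, duplicate. JUN mRNA by qRT-PCR (Fluidigm), housekeeping-normalized (ACTB/GAPDH/POLR2A); bidirectional curve fit vs DMSO baseline.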

[2] = read-out: Lipase C (LIPC), LIPC (gene 3990); experiment: LTEA_HepaRG_LIPC: Life Technologies and Expression Analysis (LTEA) Assay for Lipase C (LIPC) using HepaRG (AID 2283514)
Outline: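 LIPC expression was quantified by qRT-PCR against three housekeeping genes (ACTB, GAPDH, POLR2A). Differentiated human HepaRG cells received eight half-log doses (top 100 uM, 0.5% DMSO) in duplicate for 48 h; fitting bidirectional relative to DMSO.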

[3] = read-out: Lipoprotein lipase (LPL), LPL (gene 4023); experiment: LTEA_HepaRG_LPL: Life Technologies and Expression Analysis (LTEA) Assay for Lipoprotein lipase (LPL) using HepaRG (AID 2283515)
Outline: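 LPL transcript levels quantified by TaqMan qRT-PCR against three housekeeping genes after 48 h chemical treatment of HepaRG cells. Eight-point half-log series from 100 uM in 0.5% DMSO, tested in duplicate; bidirectional fitting versus vehicle.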

[4] = read-out: MicroRNA 122 (MIR122), gene 406906; experiment: LTEA_HepaRG_MIR122: Life Technologies and Expression Analysis (LTEA) Assay for MicroRNA 122 (MIR122) using HepaRG (AID 2283516); note: the transcript read is the microRNA miR-122
Outline: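 qRT-PCR read-out (TaqMan, Fluidigm array), normalized to three housekeeping genes; HepaRG cells dosed 48 h at 8 concentrations up to 100 uM in 0.5% DMSO, duplicate; gain or loss fitted against DMSO baseline.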

[5] = read-out: matrix metalloproteinase-10 (MMP10), MMP10 (gene 4319); experiment: LTEA_HepaRG_MMP10: Life Technologies and Expression Analysis (LTEA) Assay for matrix metalloproteinase-10 (MMP10) using HepaRG (AID 2283517)
Outline: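 Expression measured by TaqMan qRT-PCR with ACTB/GAPDH/POLR2A normalisation after 48 h chemical exposure of HepaRG cells. Eight half-log concentrations, top 100 uM, 0.5% DMSO vehicle, duplicates; gain or loss fitted against vehicle.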

MYC, MYC (gene 4609) = experiment: LTEA_HepaRG_MYC: Life Technologies and Expression Analysis (LTEA) Assay for MYC using HepaRG (AID 2283518)
Outline: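 HepaRG, ~100,000 cells/well, collagen I; 48 h plating; serum-free induction medium; 48 h dosing, duplicate, 100 uM top, half-log, 0.5% DMSO; total RNA → qRT-PCR MYC; gain/loss fit vs DMSO.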

[6] = read-out: matrix metalloproteinase-3 (MMP3), MMP3 (gene 4314); experiment: LTEA_HepaRG_MMP3: Life Technologies and Expression Analysis (LTEA) Assay for matrix metalloproteinase-3 (MMP3) using HepaRG (AID 2283519)
Outline: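 Fluidigm-based TaqMan qRT-PCR, normalized to ACTB, GAPDH and POLR2A and fitted bidirectionally versus 0.5% DMSO, measured transcript levels. Treatment: duplicate 48 h exposures of HepaRG cells, ~100,000/well, to eight half-log concentrations topping at 100 uM.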

[7] = read-out: Paternally Expressed 10 (PEG10), PEG10 (gene 23089); experiment: LTEA_HepaRG_PEG10: Life Technologies and Expression Analysis (LTEA) Assay for Paternally Expressed 10 (PEG10) using HepaRG (AID 2283520)
Outline: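 qRT-PCR read-out: PEG10 mRNA normalised to three housekeeping genes, fitted bidirectionally against 0.5% DMSO vehicle. HepaRG cells received test chemicals for 48 h in serum-free induction medium, 8 points, top 100 uM, half-log steps.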

[8] = read-out: Protein phosphatase 2A (PPP2R4), PTPA (gene 5524); experiment: LTEA_HepaRG_PPP2R4: Life Technologies and Expression Analysis (LTEA) Assay for Protein phosphatase 2A (PPP2R4) using HepaRG (AID 2283522)
Outline: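 HepaRG, 48 h exposure, 8-pt half-log series from 100 uM, 0.5% DMSO vehicle, duplicates. Readout: PPP2R4 mRNA, Fluidigm qRT-PCR, housekeeping-normalized. Bidirectional curve fit vs DMSO baseline.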

[9] = read-out: Phosphatase and tensin (PTEN), PTEN (gene 5728); experiment: LTEA_HepaRG_PTEN: Life Technologies and Expression Analysis (LTEA) Assay for Phosphatase and tensin (PTEN) using HepaRG (AID 2283523)
Outline: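 Read-out: TaqMan qRT-PCR of PTEN transcript, normalized to three housekeeping genes, fitted in both directions against 0.5% DMSO. Differentiated human HepaRG cultures received chemicals for 48 h, eight-point half-log series topping at 100 uM.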

[10] = read-out: solute carrier (SLC22A1), SLC22A1 (gene 6580); experiment: LTEA_HepaRG_SLC22A1: Life Technologies and Expression Analysis (LTEA) Assay for solute carrier (SLC22A1) using HepaRG (AID 2283524)
Outline: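 Transcript level of SLC22A1 quantified by qRT-PCR (normalized to three housekeeping genes) after 48 h chemical exposure of HepaRG cells, eight concentrations up to 100 µM, half-log steps, 0.5% DMSO vehicle. Gain or loss relative to DMSO fitted bidirectionally.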

[11] = read-out: Pyruvate Dehydrogenase Kinase 4 (PDK4), PDK4 (gene 5166); experiment: LTEA_HepaRG_PDK4: Life Technologies and Expression Analysis (LTEA) Assay for Pyruvate Dehydrogenase Kinase 4 (PDK4) using HepaRG (AID 2283525)
Outline: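 Readout is qRT-PCR of PDK4 transcript, normalized to three housekeeping genes, with bidirectional fitting against 0.5% DMSO vehicle. Differentiated HepaRG cells were treated 48 h in serum-free induction medium, duplicate wells, eight-point half-log series topping at 100 uM.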

[12] = read-out: NAD(P)H dehydrogenase [quinone] 1 (NQO1), NQO1 (gene 1728); experiment: LTEA_HepaRG_NQO1: Life Technologies and Expression Analysis (LTEA) Assay for NAD(P)H dehydrogenase [quinone] 1 (NQO1) using HepaRG (AID 2283526)
Outline: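 qRT-PCR read-out (Fluidigm TaqMan), normalized to three housekeeping genes, after 48 h chemical exposure of HepaRG cells. Concentrations: eight points, top 100 uM, half-log steps, 0.5% DMSO vehicle. Gain or loss of signal fitted relative to DMSO.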

[13] = read-out: Nuclear factor erythroid 2-related factor 2 (Homo sapiens) (UniProt Q16236); experiment: LTEA_HepaRG_NFE2L2: Life Technologies and Expression Analysis (LTEA) Assay for Nuclear factor erythroid 2-related factor 2 (NFE2L2) Transcription Factor using HepaRG (AID 2283527);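 note: TaqMan qRT-PCR transcript level normalised to ACTB GAPDH and POLR2A housekeeping genes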
Outline: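 NFE2L2 transcript level was read by qRT-PCR (housekeeping ACTB/GAPDH/POLR2A normalisation) after 48 h chemical treatment of HepaRG in serum-free induction medium. Duplicate 8-point half-log curves, top 100 uM, 0.5% DMSO vehicle; up- or down-regulation fitted against vehicle.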

[14] = read-out: succinate dehydrogenase complex iron sulfur subunit B (SDHB), SDHB (gene 6390); experiment: LTEA_HepaRG_SDHB: Life Technologies and Expression Analysis (LTEA) Assay for succinate dehydrogenase complex iron sulfur subunit B (SDHB) using HepaRG (AID 2283528)
Outline: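 A human HepaRG culture in serum-free induction medium received test chemicals for 48 h over an eight-point range capped at 100 uM. SDHB expression change was quantified by qRT-PCR.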

[15] = read-out: Signal transducer and activator of transcription 3 (Homo sapiens) (UniProt P40763); experiment: LTEA_HepaRG_STAT3: Life Technologies and Expression Analysis (LTEA) Assay for Signal transducer and activator of transcription (STAT3) using HepaRG (AID 2283529)
Outline: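 STAT3 transcript quantified by qRT-PCR against three housekeeping genes (ACTB, GAPDH, POLR2A), fitted both directions relative to DMSO. HepaRG cultures exposed 48 h to eight half-log concentrations, top 100 uM, 0.5% DMSO, serum-free induction medium.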

[16] = read-out: solute carrier (SLCO1B1), SLCO1B1 (gene 10599); experiment: LTEA_HepaRG_SLCO1B1: Life Technologies and Expression Analysis (LTEA) Assay for solute carrier (SLCO1B1) using HepaRG (AID 2283530)
Outline: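 HepaRG, serum-free induction medium, 48 h dosing, 8-pt half-log from 100 uM, 0.5% DMSO vehicle, duplicates. Readout: SLCO1B1 mRNA, qRT-PCR, ACTB/GAPDH/POLR2A normalization; up or down fit vs DMSO.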

[17] = read-out: sulfotransferase 2A1 (SULT2A1), SULT2A1 (gene 6822); experiment: LTEA_HepaRG_SULT2A1: Life Technologies and Expression Analysis (LTEA) Assay for sulfotransferase 2A1 (SULT2A1) using HepaRG (AID 2283531)
Outline: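 Transcript levels of SULT2A1, quantified by qRT-PCR and normalized to three housekeeping genes, serve as the readout. Human HepaRG cultures receive test chemicals for 48 h at up to 100 uM in half-log steps, with 0.5% DMSO vehicle.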

[18] = read-out: Transforming Growth Factor (TGFA), TGFA (gene 7039); experiment: LTEA_HepaRG_TGFA: Life Technologies and Expression Analysis (LTEA) Assay for Transforming Growth Factor (TGFA) using HepaRG (AID 2283532)
Outline: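 TGFA transcript quantified by qRT-PCR (Fluidigm arrays) against three housekeeping genes, after 48 hours chemical treatment of HepaRG cells. Top concentration 100 uM with half-log dilutions, 8 points, duplicates, 0.5% DMSO.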

[19] = read-out: Transforming Growth Factor (TGFB1), TGFB1 (gene 7040); experiment: LTEA_HepaRG_TGFB1: Life Technologies and Expression Analysis (LTEA) Assay for Transforming Growth Factor (TGFB1) Transporter using HepaRG (AID 2283533)
Outline: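 HepaRG, 48 h post-plating, switched to serum-free induction medium; chemicals 100 uM top, half-log, 8 pts, 0.5% DMSO, dup; 48 h exposure; RNA → Fluidigm TaqMan qRT-PCR; norm ACTB/GAPDH/POLR2A; bidirectional fit vs DMSO.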

Measured: outcome

Chain of Signal transducer and activator of transcription 3 (Homo sapiens) (P40763 whole entry, looked up): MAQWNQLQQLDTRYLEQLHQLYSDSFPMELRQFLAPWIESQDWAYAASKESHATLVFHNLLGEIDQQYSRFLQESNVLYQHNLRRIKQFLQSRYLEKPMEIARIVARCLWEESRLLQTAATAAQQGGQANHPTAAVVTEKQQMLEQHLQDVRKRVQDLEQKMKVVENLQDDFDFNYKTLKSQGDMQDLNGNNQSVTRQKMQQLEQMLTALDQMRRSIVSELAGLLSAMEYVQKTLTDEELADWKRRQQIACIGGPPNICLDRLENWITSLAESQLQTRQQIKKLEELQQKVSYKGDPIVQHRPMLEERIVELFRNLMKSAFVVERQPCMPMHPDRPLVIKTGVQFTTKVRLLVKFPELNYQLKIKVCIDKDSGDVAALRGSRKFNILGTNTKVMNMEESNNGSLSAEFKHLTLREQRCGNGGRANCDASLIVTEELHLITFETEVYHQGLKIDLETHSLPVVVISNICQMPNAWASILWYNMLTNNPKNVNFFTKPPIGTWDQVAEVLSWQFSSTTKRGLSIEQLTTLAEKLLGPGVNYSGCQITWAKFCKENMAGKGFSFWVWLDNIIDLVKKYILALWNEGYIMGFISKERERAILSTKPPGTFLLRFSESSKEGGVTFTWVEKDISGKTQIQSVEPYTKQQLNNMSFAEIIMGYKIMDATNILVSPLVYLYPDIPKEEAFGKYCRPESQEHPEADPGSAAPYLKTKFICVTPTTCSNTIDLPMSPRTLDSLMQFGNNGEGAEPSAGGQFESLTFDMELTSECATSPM
Chain of Nuclear factor erythroid 2-related factor 2 (Homo sapiens) (Q16236 whole entry, looked up): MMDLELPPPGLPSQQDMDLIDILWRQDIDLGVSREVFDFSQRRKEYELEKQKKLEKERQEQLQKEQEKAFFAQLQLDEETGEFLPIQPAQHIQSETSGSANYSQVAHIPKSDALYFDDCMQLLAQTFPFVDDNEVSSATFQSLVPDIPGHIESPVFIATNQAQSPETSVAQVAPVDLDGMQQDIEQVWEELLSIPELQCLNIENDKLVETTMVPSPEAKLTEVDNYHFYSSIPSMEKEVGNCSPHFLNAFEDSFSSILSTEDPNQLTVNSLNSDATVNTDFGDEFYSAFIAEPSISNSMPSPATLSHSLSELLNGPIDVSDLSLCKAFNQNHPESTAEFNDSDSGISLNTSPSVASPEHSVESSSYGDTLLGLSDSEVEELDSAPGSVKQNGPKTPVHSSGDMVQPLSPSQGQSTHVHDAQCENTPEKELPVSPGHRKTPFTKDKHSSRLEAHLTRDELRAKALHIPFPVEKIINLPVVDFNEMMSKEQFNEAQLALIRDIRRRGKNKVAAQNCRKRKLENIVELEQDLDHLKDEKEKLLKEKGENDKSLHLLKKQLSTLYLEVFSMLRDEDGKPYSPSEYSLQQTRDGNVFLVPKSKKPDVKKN

N#CCCCCC#N
inactive: [1] | [2] | [3] | [4] | [5] | MYC, MYC (gene 4609) | [6] | [7] | [8] | [9] | [10] | [11] | [12] | [13] | [14] | [15] | [16] | [17] | [18] | [19]

O=C(CCl)c1ccccc1
inactive: [1] | [2] | [3] | [4] | [5] | MYC, MYC (gene 4609) | [6] | [7] | [8] | [9] | [10] | [11] | [12] | [13] | [14] | [15] | [16] | [17] | [18] | [19]

— PubChem BioAssay (EPA / NIEHS)
